aSyn yeast inh: inhibitors of alpha-synuclein toxicity in yeast; Yeast expressing alpha-synuclein, growth rescue, BacTiter-Glo, 24 h; Potency, µM (highest dose often 46.1 µM), usual class: activators; 0.14% of 370,000 active; AID 652106; note: nearly all actives have a fitted effect of over 65% in size
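Rescue of yeast growth: cells expressing toxic alpha-synuclein, induced in galactose at OD600 0.02, incubated with compound 24 h at 30 C. ATP luminescence quantified growth; inhibitors of toxicity appear as activators.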
TDP-43 yeast inh: TDP-43 toxicity inhibition in yeast | TDP-43 expressing yeast growth rescue, BacTiter-Glo, 24 h | Potency, µM (top dose mostly 46.1 µM), usual class: activators | 1.8% of 410,000 active | AID 652104; note: nearly all actives have a fitted effect of over 50% in size
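Galactose-induced TDP-43 yeast, OD600=0.02, compound pinned; 24 hr, 30 deg C; BacTiter-Glo luminescence for growth. Inhibitors of TDP-43 toxicity read as activators.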
Abeta rescue: compounds reversing amyloid beta toxicity in yeast. yeast expressing A-beta42, growth rescue, OD600, 48 h; response scale: 0% DMSO, 100% iron-clioquinol control. 0.063% of 410,000 active. Potency, µM (top dose mostly 46.1 µM), most hits filed as activators. AID 1347071; note: nearly all actives have a fitted effect of over 55% in size
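Yeast A-beta toxicity model in growth medium with pinned compounds, 48 h at 30 C; growth read as absorbance at 600 nm. Normalized to FeCl3/clioquinol equimolar mix (positive) and DMSO (negative).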
FUS yeast rescue: FUS proteinopathy suppression in yeast | S. cerevisiae FUS-expressing, growth rescue, OD600, 24 h | Potency, µM (top dose mostly 76.6 µM), most hits filed as activators | 0.24% of 390,000 active; note: nearly all actives have a fitted effect of over 55% in size
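Compound concentration series was pinned onto galactose-induced FUS-expressing yeast seeded at OD 0.005. Plates sat 24hr at 30C; absorbance at 600 nm gave growth. DMSO served as background control.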
Large screens that a line does not name were inactive; ! = not active in a repeat. Rows were chosen to be rich in hits. Some 2.1% of all compounds tested hit in one or more screens of this group. Calls come from the whole dose curve; as a rule, active = well fitted curve in the direction sought with a large enough effect; inconclusive = small, poorly fitted or top-dose-only effect, or another doubt; inactive = no such curve, though single readings can be large; an effect the other way counts as inactive or inconclusive.

COc1cccc2c1C(=O)/C(=C/c1ccc(N(C)C)cc1)C2	none (no result: TDP-43 yeast inh, Abeta rescue, FUS yeast rescue)
Cc1cccc(C(=O)OC(C)C(=O)N2CCc3ccccc3C2)c1C (configuration not stated)	TDP-43 yeast inh 18µM (no result: FUS yeast rescue)
O=[N+]([O-])c1cc(Br)c(Nc2ccccc2)c([N+](=O)[O-])c1	TDP-43 yeast inh 3.5µM
Cc1nc(C)c(-c2ccc(SCc3ccc(Cl)cc3)nn2)s1	TDP-43 yeast inh inconclusive, FUS yeast rescue inconclusive
Cc1ccccc1NC(=O)c1ccc(-c2ccc(Cl)cc2Cl)o1	TDP-43 yeast inh 20µM, Abeta rescue inconclusive
Cc1cccc(-c2noc(CNC(=O)c3ccc(C)cc3C)n2)c1	none (no result: aSyn yeast inh)
CN(C)c1ccc(CC2C(=O)Nc3ccccc32)cc1 (configuration not stated)	none
Cc1c(Cl)cccc1NC(=O)CSc1nc(=O)n(Cc2ccco2)c2c1CCC2	none (no result: aSyn yeast inh)
CC(C)(C)C(=O)NC1CCCCN(Cc2cccc(C(F)(F)F)c2)C1=O (configuration not stated)	none (no result: aSyn yeast inh, TDP-43 yeast inh, Abeta rescue)
COc1ccc([N+](=O)[O-])cc1NCc1cccc([N+](=O)[O-])c1	TDP-43 yeast inh 11µM
COc1ccc(Cl)c2sc(N3CCN(C(=O)c4ccco4)CC3)nc12	TDP-43 yeast inh 17.8µM
Nc1ccc2cccnc2c1	none (no result: TDP-43 yeast inh, Abeta rescue, FUS yeast rescue)
CCCCOc1cccc(C(=O)NC(=S)Nc2cccnc2)c1	TDP-43 yeast inh 25µM (no result: FUS yeast rescue)
COc1ccc2nc(N3C(=O)CC(Cc4ccc(C)cc4)C3=O)sc2c1 (configuration not stated)	none
Nc1cc2c(cc1Cl)-c1ccccc1C2	TDP-43 yeast inh 13µM (no result: FUS yeast rescue)
CC1(Cc2ccccc2OC(F)(F)F)C(=O)Nc2ccc(S(=O)(=O)NC3CCCCC3)cc21 (configuration not stated)	none
COc1ccc([N+](=O)[O-])cc1NC(=O)CC(C)c1ccccc1 (configuration not stated)	TDP-43 yeast inh 16µM, Abeta rescue inconclusive
Cc1ccc(Sc2cnccc2C#N)cc1	TDP-43 yeast inh 13µM
O=C1C=C(c2ccc(Br)c3ccccc23)C[C@@H](c2ccc3c(c2)OCO3)C1	none
C#CCOCCOCCOCCNc1nc(N2CCN(C(=O)CCCCCCCCCCNC(=O)[C@H](CCCCN)n3cc(CCO)nn3)CC2)nc(N2CCN(C(=O)CCCCCCCCCCNC(=O)[C@H](CCCCN)n3cc(C[C@@H](C)CC)nn3)CC2)n1	FUS yeast rescue inconclusive
O=C(NC(=S)NCc1ccccc1)c1ccc2c(c1)OCO2	TDP-43 yeast inh 25µM (no result: FUS yeast rescue)
O=C(C1CCCC1)N1CCC(CO)(Cc2ccccc2Cl)CC1	TDP-43 yeast inh 20µM, Abeta rescue inconclusive
Cc1ccccc1N1CCN(C(=S)c2ccccc2)CC1	TDP-43 yeast inh 11µM (no result: FUS yeast rescue)
CCOc1ccc(Cl)cc1-c1cc(C(=O)NCc2ccccc2OC)[nH]n1	aSyn yeast inh inconclusive, TDP-43 yeast inh 17.8µM, FUS yeast rescue inconclusive
CC(=O)c1ccc(Sc2ccccc2)c([N+](=O)[O-])c1	TDP-43 yeast inh 11µM
Cc1cccc(N2CCN(C(=O)Cn3c(=O)c4cccn4c4ccc(F)cc43)CC2)c1C	none (no result: aSyn yeast inh)
COc1ccc(OC(F)(F)F)cc1CC1(C)C(=O)Nc2ccc(-c3ccsc3)cc21 (configuration not stated)	TDP-43 yeast inh 14µM
COc1cc2nc(N3CCCN(C)CC3)nc(OC3CCN(C)CC3)c2cc1OC	none (no result: TDP-43 yeast inh, Abeta rescue, FUS yeast rescue)
O=C(O)c1cccnc1SCc1cccc(Cl)c1	TDP-43 yeast inh 35µM!
C(=N\Nc1nc(N2CCCCCC2)nc(N2CCCCCC2)n1)/c1ccccc1	TDP-43 yeast inh 22.4µM
O=C1CSC(c2ccc(Cl)c(Cl)c2)N1c1nccs1 (configuration not stated)	TDP-43 yeast inh 14µM
O=C(OCCOc1cccc(Cl)c1)c1ccc2ncsc2c1	TDP-43 yeast inh 14µM
CC(C)NC(=O)NC(=O)COC(=O)c1ccc(OC(F)(F)F)cc1	TDP-43 yeast inh inconclusive, Abeta rescue 10µM (no result: FUS yeast rescue)
CCn1c(=O)c2cc(C(=O)NC3CCCCCC3)sc2c2ccccc21	TDP-43 yeast inh 15.8µM (no result: aSyn yeast inh)
Cc1cn(C2OC(COC(=O)c3ccccc3)C(O)C2O)c(=O)[nH]c1=O (configuration not stated)	none
Cc1cccc(N2C(=O)C(CC(=O)Nc3cccc(F)c3)N(Cc3cccs3)C2=O)c1 (configuration not stated)	FUS yeast rescue inconclusive (no result: aSyn yeast inh)
COc1ccc(NC(=O)c2c(NCc3ccc(C)o3)sc3c2CCC(C)C3)cc1 (configuration not stated)	FUS yeast rescue inconclusive (no result: aSyn yeast inh)
COc1ccc([C@H]2CC(=O)C=C(c3cccc(F)c3OC)C2)cc1	TDP-43 yeast inh 22.4µM
CCCN(CCC)C(=O)COc1cc(=O)n(CC)c2ccccc12	none

Source: PubChem BioAssay
